# Laboratory results reported in PubChem BioAssay (NCATS).
# Inconclusive results are not listed. Values without a mark were called inactive. Active and inactive are the calls of the source. The call rests on the fitted dose curve; in most records, active means well fitted inhibition curve with a large enough effect; inconclusive means small, poorly fitted or top-dose-only effect; inactive means flat fitted curve, though single readings scatter.
# System: HEK293
# Assay: Cytotoxic Profiling of Annotated Libraries Using Quantitative High-Throughput Screening (AID 1296008); further: nearly all actives have a fitted effect of over 60% in size
# Conditions: Five cell lines viability, CellTiter-Glo ATP luminescence, 48-72 h; max response: stronger effect = lower value
# Outline: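 Compounds were pin-transferred onto cells and incubated 48 or 72 hr at 37 degree Celsius, 95% humidity. CellTiter-Glo was added, plates sat 10 min at room temperature, then ATP-coupled luminescence was imaged as the viability read-out.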
# On the % scale 0 is the no-effect control and ±100 the full control effect; potency means the concentration at half of the fitted maximal effect.
SMILES,max response [%],outcome,Potency
CN1C(=O)N(c2ccc(C#N)c(C(F)(F)F)c2)C(=O)[C@]1(CO)c1ccccc1,-8.53,–,–
C=C1[C@@H]2CC[C@@]3(C)[C@H](c4ccoc4)OC(=O)C[C@]13O[C@H]1CC(=O)C(C)(C)[C@H](C(OC(C)=O)C(=O)OC)[C@]12C (some centres undefined),-1.58,–,–
C[C@@H]1C(=O)O[C@H]2[C@H](O)[C@@]34[C@@H]5OC(=O)[C@@]3(O[C@@H]3OC(=O)[C@@H](O)[C@@]34[C@H](C(C)(C)C)[C@H]5O)[C@@]12O,-8.33,–,–
COC(=O)C1(C)CCC(O)C2(C)c3c(O)cc(C(C)C)cc3C(O)C(OC(C)=O)C12 (centres undefined),–,inactive,–
CN1C(=O)c2ccccc2NC(=O)C1Cc1ccccc1 (centres undefined),–,inactive,–
CCC(C)(OC(C)=O)C(=O)O[C@H]1[C@H](OC(C)=O)C[C@@H]2[C@@](C)([C@@H]3C[C@H]4C=CO[C@H]4O3)[C@H](C)C[C@H](OC(C)=O)[C@@]2(COC(C)=O)[C@@]12CO2 (some centres undefined),–,inactive,–
CCN1C[C@]2(COC(=O)c3ccccc3N3C(=O)C[C@H](C)C3=O)CC[C@H](OC)[C@@]34[C@@H]5C[C@H]6[C@H](OC)[C@@H]5[C@](O)(C[C@@H]6OC)[C@](O)([C@@H](OC)[C@H]23)[C@@H]14,2.21,–,–
CO[C@H]1[C@H](O)[C@H](O[C@H]2CC[C@]3(C)C4CC[C@]5(C)[C@H](C6=CC(=O)OC6)CC[C@]5(O)C4CC[C@@H]3C2)O[C@@H](C)[C@@H]1O (some centres undefined),–,–,22.4 nM (active)
N#CC(OC1OC(COC2OC(CO)C(O)C(O)C2O)C(O)C(O)C1O)c1ccccc1 (centres undefined),–,inactive,–
COc1cc(C(=O)O[C@H]2[C@@H]3C=CO[C@@H](O[C@@H]4O[C@H](CO)[C@@H](O)[C@H](O)[C@H]4O)[C@@H]3[C@@]3(CO)O[C@@H]23)ccc1O,4.28,–,–
CC1=C2C[C@H]3[C@@H](CC=C4C[C@@H](O)CC[C@@]43C)[C@@H]2CC[C@]12O[C@@H]1C[C@H](C)CN[C@H]1[C@H]2C,–,inactive,–
CCC(C)(C#N)O[C@@H]1O[C@H](CO)[C@@H](O)[C@H](O)[C@H]1O (some centres undefined),–,inactive,–
C1=C2CCCN[C@H]2[C@@H]2C[C@H]1[C@H]1CCCCN1C2,-4.85,–,–
CCCCCCn1c(=O)c(C(=O)Nc2ccc(C(=O)OCCC)cc2)c(O)c2ccccc21,–,inactive,–
C=C[C@H]1CN2CC[C@H]1C[C@@H]2[C@@H](O)c1ccnc2ccccc12,-22.7,–,–
OCCCCC#Cc1cncc(OC[C@@H]2CCN2)c1,-3.98,–,–
COC(=O)N1CCN(C(=O)Cc2ccc(Cl)c(Cl)c2)[C@@H](CN2CCCC2)C1,-9.31,–,–
COC1=CC(=O)O[C@@H](CCc2ccccc2)C1,0.422,–,–
CN1[C@H]2C[C@H](OC(=O)[C@H](CO)c3ccccc3)C[C@@H]1[C@@H](O)C2,–,inactive,–
CCc1[nH]c2ccc(OC)cc2c1CCN(C)C,-15.9,–,–
COc1cc2c(cc1OC)[C@@]13CCN4CC5=CCO[C@H]6CC(=O)N2[C@H]1[C@H]6[C@H]5C[C@H]43,-25.1,–,–
COC1C(O)C(OC2CCC3(C=O)C(CCC4C3CCC3(C)C(C5=CC(=O)OC5)CCC43O)C2)OC(C)C1OC1OC(CO)C(O)C(O)C1O (centres undefined),–,–,243 nM (active)
Cc1cccc(NC(=O)N[C@@H]2N=C(c3ccccc3)c3ccccc3N(C)C2=O)c1,-5.08,–,–
COc1cc(C)[nH]c(=O)c1CNC(=O)c1c(C)n([C@H](C)C2CCOCC2)c2ccccc12,–,inactive,–
